Measurements published in ChEMBL document CHEMBL3433997, “St. Jude Leishmania screening dataset” (2016).

What follows are molecules tested against Glucose transporter (Leishmania mexicana) (UniProt O61059) (assay: ST_JUDE_LEISH: Cytotoxicity at 2uM final concentration against transgenic Leishmania Mexicana promastigotes LmGT2 that are glucose transport deficient and complemented with the L. Mexicana glucose transporter 2. Activity is measured by DNA content using SYBR green in vitro).
Format: functional

SMILES | inhibition
N=C1SC(=Cc2cn[nH]c2-c2ccc(F)cc2)C(=O)N1c1nccs1 | 1.17%
CN(C)CCNCc1nc(-c2ccc3c(Nc4ccc(Oc5ccccc5)cc4)ccnc3c2)cs1 | 5.9%
COc1ccc(C(=O)C2CCN(CCCCNC(=O)c3ccc(NC(=O)c4ccc(Cl)cc4)cc3)CC2)c(OC)c1 | 1.53%
CC(=O)N(C)C1CCN(Cc2ccc(-c3ccc(-c4nc5cc(F)ccc5[nH]4)s3)cc2)C1 (centres undefined) | 6.2%
Cc1cc(C(F)(F)F)n2nc(C(=O)N(C)Cc3cncn3Cc3ccc(F)cc3)cc2n1 | 1.49%
O=C(C=Cc1ccc(Cl)c(Cl)c1)NCCCCCN1CCC(CCCNS(=O)(=O)c2cccc(C(F)(F)F)c2)CC1 | 2.46%
COc1ccc2nccc([C@@H](O)CN3CCC(NCc4cnc5snnc5c4)C(F)C3)c2c1 (some centres undefined) | 2.93%
COc1ccc2c(=NN=Cc3cccc(F)c3)cc(C)[nH]c2c1 | 1.95%
CC(C)(C)OC(=O)NCC(=O)N(Cc1ccccc1)Cc1ccccc1 | 3.73%
CC(C)c1ccc(O)cc1Nc1ccnc2ccc(C(F)(F)F)cc12 | -0.66%
NC1(C(=O)O)Cc2ccc(Cl)cc2C1 (centres undefined) | 3.62%
CCN1CCC(N(Cc2ccc(-c3ccc(C(F)(F)F)cc3)cc2)C(=O)CCCCn2c(CCc3cccc(F)c3F)nc(=O)c3ccccc32)CC1 | -0.6%
COc1ccc(CNCCCCCCNCc2ccc(OC)c3ccccc23)c2ccccc12 | 103%
O=C(CNC1=NCCN1)Nc1ccc(NC(=O)Nc2ccc(NC(=O)CNC3=NCCN3)cc2)cc1 | 0.21%
CCc1ccc(NC(=O)c2ccc(CN3CCCN(Cc4cccc(O)c4)CC3)cc2)cc1 | 2.57%
CC1(C)NC(N)=NC(=N)N1OCCCCCOc1ccccc1 | 1.28%
Cc1cccc(Cn2ccc3c(N)nc(N)nc32)c1 | 3.04%
COc1ccc(NC(=O)c2ccc(-c3ccc(-c4cccnc4)cc3)c(C)c2)cc1OCCN(C)C | 0.84%
O=C(/C=C/c1ccc(F)c(Br)c1)NCCCCCN1CCC(c2c[nH]c3ccccc23)CC1 | -1.08%
CN(C)CCN(Cc1ccccc1)c1ccc([N+](=O)[O-])cc1C(F)(F)F | 8.1%
Cc1ccc(NC(=O)c2ccc(N3CCN(c4ccncc4)CC3)cn2)cc1F | 102%
COc1ccc(C=NN=c2cc(C)[nH]c3ccc(C)cc23)c2ccccc12 | -1.89%
O=C(NC(=S)NCc1ccncc1)c1ccccc1 | 1.6%
CCCCCN1CCCC1CNS(=O)(=O)c1ccc(C(=O)Nc2ccc(C(F)(F)F)cc2)cc1 (centres undefined) | 1.09%
